Assay results taken from PubChem BioAssay AID1159580 (chemical genetic matrix, 2015).
Values joined by “and” are separate entries in the source; they are usually repeats but may differ in a detail not shown here. Equal entries are not always repeated. Among all 5,500 compounds or so, about 2,000 (36%) were called active. Another 18% or so got no clear call; they are omitted. Cut-off read from the data, not from the text of the source: active = normalized growth mostly below about 0.91 (no sharp cut-off); inconclusive = no clear call, values can overlap the other calls; inactive = mostly above about 0.92. The list shows a part of the results.

Experiment: chemical genetic growth profiling, strain panel (AID 1159580);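 note: tested at 20 µM; growth read once vehicle control cultures reached saturation at 30 °C; 1 = growth at the plate median or of vehicle wells; lower values mean less growth of the strain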
Settings: S. cerevisiae deletion strains, growth OD

Measured: normalized growth

CC1=C(/C=C/C(C)=C/C=C/C(C)=C/C(=O)O)C(C)(C)CCC1
inactive: locus YAL013W, strain DEP1, stronger effect = lower value 0.993 and 1.03 | locus YAL021C, strain ccr4, stronger effect = lower value 1.01 | locus YAL026C, strain drs2, stronger effect = lower value 0.958 | locus YAL030W, strain snc1, stronger effect = lower value 0.996 | locus YAL040C, strain CLN3, stronger effect = lower value 1.03 | locus YBL061C, strain skt5, stronger effect = lower value 0.952 | locus YBR009C, strain hhf1, stronger effect = lower value 0.968 | locus YBR021W, strain FUR4, stronger effect = lower value 1.04 | locus YBR023C, strain chs3, stronger effect = lower value 0.959 | locus YBR171W, strain sec66, stronger effect = lower value 1 | locus YBR229C, strain ROT2, stronger effect = lower value 1.01 | locus YBR231C, strain swc5, stronger effect = lower value 0.996 | locus YBR279W, strain paf1, stronger effect = lower value 0.994 | locus YCL011C, strain gbp2, stronger effect = lower value 0.976 | locus YCL016C, strain dcc1, stronger effect = lower value 0.951 | locus YCL029C, strain bik1, stronger effect = lower value 1.02 | locus YCL061C, strain MRC1 (second series), stronger effect = lower value 1.01 | locus YCL061C, strain MRC1, stronger effect = lower value 0.969 | locus YCL069W, strain vba3, stronger effect = lower value 1 | locus YCR088W, strain abp1, stronger effect = lower value 0.993 | locus YDL005C, strain med2, stronger effect = lower value 0.998 | locus YDL035C, strain GPR1, stronger effect = lower value 0.998 | locus YDL040C, strain nat1, stronger effect = lower value 1 | locus YDL074C, strain BRE1, stronger effect = lower value 0.995 | locus YDL101C, strain DUN1, stronger effect = lower value 1.01 | locus YDL134C, strain PPH21, stronger effect = lower value 1.01 | locus YDL185W, strain tfp1, stronger effect = lower value 1.03 | locus YDL192W, strain arf1, stronger effect = lower value 1.03 | locus YDR001C, strain nth1, stronger effect = lower value 1 | locus YDR069C, strain doa4, stronger effect = lower value 0.979 | locus YDR101C, strain arx1, stronger effect = lower value 1.03 | locus YDR150W, strain NUM1, stronger effect = lower value 1.02 and 1.01 | locus YDR159W, strain sac3, stronger effect = lower value 0.928 | locus YDR162C, strain NBP2, stronger effect = lower value 1.01 | locus YDR195W, strain ref2 1.03 | locus YDR297W, strain sur2, stronger effect = lower value 0.991 | locus YDR318W, strain mcm21, stronger effect = lower value 1.01 | locus YDR334W, strain swr1, stronger effect = lower value 1.02 | locus YDR335W, strain msn5, stronger effect = lower value 0.962 | locus YDR363W, strain ESC2, stronger effect = lower value 0.994 | locus YDR388W, stronger effect = lower value 1.03 | locus YDR502C, strain sam2, stronger effect = lower value 1.03 | locus YEL003W, strain gim4, stronger effect = lower value 1.01 | locus YEL037C, strain rad23, stronger effect = lower value 1 | locus YEL061C, strain CIN8 (second series), stronger effect = lower value 1.01 | locus YEL061C, strain CIN8, stronger effect = lower value 1.01 | locus YER002W, strain NOP16, stronger effect = lower value 1.03 | locus YER015W, strain faa2, stronger effect = lower value 0.995 | locus YER016W, strain bim1, stronger effect = lower value 0.954 | locus YER110C, stronger effect = lower value 1.04 | locus YER111C, strain swi4, stronger effect = lower value 1 | locus YER155C, strain BEM2 (second series), stronger effect = lower value 0.953 | locus YER155C, strain BEM2, stronger effect = lower value 1.01 | locus YER167W, strain BCK2, stronger effect = lower value 1.01 | locus YFR010W, strain ubp6, stronger effect = lower value 0.99 | locus YGL078C, strain dbp3, stronger effect = lower value 1.03 | locus YGL086W, strain mad1, stronger effect = lower value 1.02 | locus YGL167C, strain pmr1, stronger effect = lower value 1.02 | locus YGL173C, strain kem1, stronger effect = lower value 0.97 | locus YGL227W, strain vid30, stronger effect = lower value 1.03 | locus YGL240W, strain doc1, stronger effect = lower value 0.992 | locus YGL248W, strain PDE1, stronger effect = lower value 1.01 | locus YGL253W, strain hxk2, stronger effect = lower value 0.99 | locus YGR078C, strain PAC10, stronger effect = lower value 0.996 | locus YGR135W, strain pre9, stronger effect = lower value 1.01 | locus YGR229C, strain SMI1, stronger effect = lower value 0.996 and 0.979 | locus YGR252W, strain gcn5, stronger effect = lower value 1.08 | locus YHR013C, strain ard1, stronger effect = lower value 0.942 | locus YHR027C, strain rpn1, stronger effect = lower value 0.975 | locus YHR030C, strain SLT2, stronger effect = lower value 1.01 and 0.982 | locus YHR079C, strain IRE1 (second series), stronger effect = lower value 1.01 | locus YHR079C, strain IRE1, stronger effect = lower value 1.01 | locus YHR094C, strain hxt1, stronger effect = lower value 1.03 | locus YHR129C, strain ARP1, stronger effect = lower value 1.01 | locus YHR142W, strain chs7, stronger effect = lower value 0.957 | locus YHR200W, strain rpn10, stronger effect = lower value 1.04 | locus YIL066C, strain RNR3, stronger effect = lower value 1 | locus YIL073C, strain SPO22, stronger effect = lower value 1.04 | locus YIL125W, strain kgd1, stronger effect = lower value 1.03 | locus YIR030C, strain dcg1, stronger effect = lower value 1.03 | locus YJL092W, strain hpr5, stronger effect = lower value 0.988 | locus YJL095W, strain BCK1 (second series), stronger effect = lower value 0.987 | locus YJL095W, strain BCK1, stronger effect = lower value 0.999 and 0.96 | locus YJL115W, strain asf1, stronger effect = lower value 1 | locus YJL129C, strain trk1, stronger effect = lower value 0.963 | locus YJL134W, strain LCB3, stronger effect = lower value 1.01 | locus YJL154C, strain vps35, stronger effect = lower value 1.02 | locus YJL164C, strain tpk1, stronger effect = lower value 0.971 | locus YJL166W, strain qcr8, stronger effect = lower value 0.987 | locus YJL168C, strain set2, stronger effect = lower value 1.04 | locus YJL187C, strain SWE1 (second series), stronger effect = lower value 1.01 | locus YJL187C, strain SWE1, stronger effect = lower value 0.989 | locus YJR043C, strain POL32, stronger effect = lower value 1.01 | locus YJR066W, strain TOR1, stronger effect = lower value 0.926
active: locus YDR137W, strain rgp1, stronger effect = lower value 0.824 | locus YDR392W, strain spt3, stronger effect = lower value 0.513
